Most compounds without a hit are left out; they make up all but 1.3% or so of the library.
CIT2 TOR yeast = modulators of TOR pathway CIT2-GFP in S. cerevisiae | S. cerevisiae CIT2-GFP strain, flow cytometry, 3 h; 100 means same as DMSO wells | GFP response vs DMSO, % at 10 µM | actives 0.065% (n = 320,000) | AID 2029;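 active = GFP response relative to DMSO above a set limit, near the screen mean plus 3 SD, cut at about 150% in these data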;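 note: ratio of well median GFP fluorescence to mean of DMSO wells on the plate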
Efflux pump mplx = inhibitors of Candida antifungal efflux pumps expressed in yeast | S. cerevisiae Candida pump triplex, Nile Red efflux | inhibition, % at 10 µM | actives 0.44% (n = 330,000);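 active = plate passing quality check with inhibition over a set limit, or well fluorescence over plate mean plus 4 SD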;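 note: Nile Red retained in pooled yeast measured as flow cytometry median fluorescence; higher means more Nile Red kept so more efflux inhibition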
AGP1-GFP MLPCN = yeast TOR pathway AGP1-GFP modulation; S. cerevisiae AGP1-GFP multiplex flow cytometry, 3 h; GFP as percent of DMSO wells; GFP response vs DMSO, % at 10 µM; AID 2066; actives 0.02% (n = 320,000);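 active = GFP response relative to DMSO above a set limit, near screen average plus 3 SD, cut at about 150% in these data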;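 note: median GFP channel fluorescence of the gated AGP1 strain per well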
MEP2 TOR yeast = yeast TOR pathway MEP2-GFP modulation; S. cerevisiae MEP2-GFP strain, flow cytometry GFP, 3 h; 100% = DMSO control level; GFP response vs DMSO, % at 10 µM; actives 0.51% (n = 330,000);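 active = GFP response versus DMSO above a set limit, roughly screen mean plus 3 SD, cut at about 180% in these data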;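 note: median GFP fluorescence of the barcode-gated MEP2-GFP cells per well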
LAP4 TOR yeast = yeast TOR pathway LAP4-GFP modulation; S. cerevisiae LAP4-GFP multiplex, flow cytometry GFP, 3 h; median GFP as percent of DMSO wells; GFP response vs DMSO, % at 10 µM; actives 0.34% (n = 320,000);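 active = GFP response vs DMSO above a set limit, about the screen mean plus 3 SD, cut at about 150% in these data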
RPL19A-GFP yeast = alters RPL19A-GFP fluorescence in TOR pathway yeast screen. actives 0.3% (n = 330,000). S. cerevisiae RPL19A-GFP strain, flow cytometry, 3 h; active compounds read low. percent response vs DMSO, % at 10 µM;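 active = percent response vs DMSO below 50%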;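 note: median channel GFP fluorescence of the barcoded RPL19A-GFP strain; lower means less RPL19A-GFP as with rapamycin TOR inhibition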
Yeast cmpd fluor = flagged as fluorescent in efflux inhibitor counter-screen | shares compounds with Efflux pump mplx | S. cerevisiae AD/pABC3, compound fluorescence, flow cytometry | fluorescence ratio to DMSO, % at 10 µM | actives 4% (n = 1,700) | AID 588517;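 active = fluorescence ratio to DMSO above its plate's cutoff, the plate mean ratio plus 5 SD, cut at about 210% in these data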;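 note: unstained yeast with no Nile Red so the signal is compound autofluorescence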
Mdr1 pump inh = Candida Mdr1 efflux pump inhibition | shares compounds with Efflux pump mplx | S. cerevisiae AD/CaMDR1, Nile Red efflux, flow cytometry | inhibition, % at 10 µM | actives 1% (n = 1,700); in the data active = inhibition above about 26%;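 note: higher means more Nile Red retained so more efflux inhibition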
Cdr2 pump inh = Candida Cdr2 efflux pump inhibition | actives 4% (n = 1,700) | AID 588520 | shares compounds with Efflux pump mplx | S. cerevisiae AD/CaCDR2, Nile Red retention, flow cytometry | Nile Red retention ratio vs DMSO, % at 10 µM; in the data active = Nile Red retention ratio vs DMSO above about 190%;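 note: higher ratio means more blocking of Cdr2 efflux of the dye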
CaCdr1 efflux inh = inhibitors of Candida albicans Cdr1 efflux pump. shares compounds with Efflux pump mplx. S. cerevisiae AD/CaCDR1, Nile Red efflux, flow cytometry. inhibition, % at 10 µM. actives 1% (n = 1,700). AID 588522;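 active = inhibition above the screen-wide mean plus twice its standard deviation, cut at about 32% in these data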
Each line names hits and unclear results; the compound was inactive in the other large screens (follow-up assays come after a bar, where shown).

COc1cc(/C=C2\N=C(c3ccccc3)OC2=O)ccc1OCc1c(C)no[n+]1[O-]	Efflux pump mplx 10 | Yeast cmpd fluor inactive | Mdr1 pump inh inactive | Cdr2 pump inh inactive | CaCdr1 efflux inh inactive
COC(=O)c1ccc(COC(=O)C2CCN(S(=O)(=O)c3ccc(C)c(C)c3)CC2)o1	none
CCC1Nc2ncnc(N3CCN(c4ccccc4)CC3)c2N(Cc2ccc(C)cc2)C1=O (stereo not given)	none
CCCNC(=O)c1cccc(Cn2nc(C)c(Br)c2C)c1	none
O=C(COC(=O)c1ccc(Cl)nc1)Nc1c(Cl)cccc1C(F)(F)F	Efflux pump mplx 0.5 | Yeast cmpd fluor inactive | Mdr1 pump inh inactive | Cdr2 pump inh inactive | CaCdr1 efflux inh inactive
Cc1ccc(N2CC(C)Cn3c2nc2c3c(=O)[nH]c(=O)n2C)cc1C (stereo not given)	none
Cc1ccc(C(=O)OCC(=O)NC2CCCCC2)cc1S(=O)(=O)N1CCCCC1	none
COc1ccc2cc1Oc1ccc(cc1)C[C@H]1c3c(cc(OC)c4c3Oc3c(ccc5c3[C@H](C2)N(C)CC5)O4)CCN1C	Efflux pump mplx 4.3 | Yeast cmpd fluor inactive | Mdr1 pump inh inactive | Cdr2 pump inh inactive | CaCdr1 efflux inh inactive
Cc1ccc(C(C(=O)NC2CCCC2)N(Cc2ccco2)C(=O)CCC(=O)Nc2cc(C)on2)cc1 (stereo not given)	none | Yeast cmpd fluor inactive | Mdr1 pump inh inactive | Cdr2 pump inh inactive | CaCdr1 efflux inh inactive
CC(=O)N1CCc2cc(Br)cc(S(=O)(=O)N3CCc4ccccc43)c21	none
Cc1cc(C)c2c(N)c(C(=O)NN)sc2n1	none
Cc1cc(NC(=O)CCC(=O)N(Cc2cccs2)C(C(=O)NC2CCCC2)c2cccnc2)no1 (stereo not given)	none
CN1CCN(CCn2c(=S)[nH]c3ccccc3c2=O)CC1	none
O=C(Nc1ccc(Cl)c(S(=O)(=O)N2CCOCC2)c1)[C@@H]1CCCN1C(=O)c1cccs1	none
Nc1ncc2c(n1)-c1cc(Cl)ccc1SC2	Efflux pump mplx 0.6 | Yeast cmpd fluor inactive | Mdr1 pump inh inactive | Cdr2 pump inh inactive | CaCdr1 efflux inh inactive
COc1ccccc1C(=O)Nc1ccc(C2=NNC(=O)CC2C)cc1 (stereo not given)	Efflux pump mplx 1.0 | Yeast cmpd fluor inactive | Mdr1 pump inh inactive | Cdr2 pump inh inactive | CaCdr1 efflux inh inactive
Cc1ccccc1CN1C(=O)C2(OCCCO2)c2ccccc21	none (no result: AGP1-GFP MLPCN)
O=C(CCc1nnc2ccc(N3CCC4(CC3)OCCO4)nn12)N1CCCCC1	none
Fc1ccc(CN2CCN(c3ncnc4scc(-c5ccccc5)c34)CC2)cc1	Efflux pump mplx 1.7 | Yeast cmpd fluor inactive | Mdr1 pump inh inactive | Cdr2 pump inh inactive | CaCdr1 efflux inh inactive
CCC1Nc2ncnc(N3CCN(c4ccccc4)CC3)c2N(Cc2ccccc2)C1=O (stereo not given)	none | Yeast cmpd fluor inactive | Mdr1 pump inh inactive | Cdr2 pump inh inactive | CaCdr1 efflux inh inactive
CC(=O)c1ccc(NC(=O)c2ccc(NC(=O)c3ccco3)cc2)cc1	Efflux pump mplx 6.2 | Yeast cmpd fluor inactive | Mdr1 pump inh inactive | Cdr2 pump inh inactive | CaCdr1 efflux inh inactive
CCN(Cc1ccccc1)C(=O)COC(=O)[C@@H]1CCCN1C(=O)c1cccs1	none
NC(=O)c1cc2ccccc2oc1=NCc1ccccc1	none
Cc1c(Br)c([N+](=O)[O-])nn1CC(=O)NC1CCCCCC1	none
Cc1cccc(NC(=O)CSCC(=O)Nc2cccc3ncccc23)c1	none
COc1ccc(Oc2ncc(CN3CCN(c4ccccc4)CC3)s2)cc1	none
CSCc1ccc(C(=O)NCCSc2ccc(Br)cc2)cc1	Efflux pump mplx 7.4 | Yeast cmpd fluor inactive | Mdr1 pump inh inactive | Cdr2 pump inh inactive | CaCdr1 efflux inh inactive
N#CC1=C(N)Oc2cc(O)c(Cl)cc2C1c1cccnc1 (stereo not given)	none
O=C(/C=C/c1ccc(Br)cc1)c1ccc(NC(=O)c2ccco2)cc1	Efflux pump mplx 5.8 | Yeast cmpd fluor inactive | Mdr1 pump inh inactive | Cdr2 pump inh inactive | CaCdr1 efflux inh inactive
CC(=O)c1ccc(S(=O)(=O)N(C)CC(=O)N2CCCCCC2)cc1	none
O=C(COC(=O)c1ccc(Cl)nc1)NC(=O)c1ccccc1	Efflux pump mplx 0.6 | Yeast cmpd fluor inactive | Mdr1 pump inh inactive | Cdr2 pump inh inactive | CaCdr1 efflux inh inactive
Cc1ccc(NC(=O)NCCCN2CCOCC2)cc1	none
O=C1C(Cl)=C(N2CCCCCC2)C(=O)N1c1ccccc1Cl	none
CCCOc1ccc(-c2nc(N3CCN(CC)CC3)c3ccccc3n2)cc1	none
OCC1(Cc2ccc(F)cc2)CCCN(CCCC(F)(F)F)C1 (stereo not given)	none
C[C@H]1CN([C@@H](C)CO)C(=O)c2cccc(NC(=O)Nc3ccc(C(F)(F)F)cc3)c2O[C@@H]1CN(C)C(=O)Nc1ccc(F)cc1	none | Yeast cmpd fluor inactive | Mdr1 pump inh inactive | Cdr2 pump inh inactive | CaCdr1 efflux inh inactive
Cc1[nH]c2c(C)cccc2c1CN1CCC(CO)(Cc2ccccc2)CC1	none
O=C(COC(=O)c1ccccn1)c1cccc(Br)c1	none
O=C(COC(=O)[C@H](Cc1ccccc1)NC(=O)c1cccs1)NC1CCCCC1	Efflux pump mplx 17.7 | Yeast cmpd fluor inactive | Mdr1 pump inh inactive | Cdr2 pump inh inactive | CaCdr1 efflux inh inactive

Compound activity as filed in PubChem BioAssay.
